This is a sample that favours compounds with a hit; in the whole collection about 6.9% have one here.
JMJD2A Tudor = qHTS Assay for Inhibitors of JMJD2A-Tudor Domain; Lysine-specific demethylase 4A (Homo sapiens), O75164; AlphaScreen JMJD2A-Tudor / H3K4me3 peptide binding; Potency, µM (titrated, usually from 114 µM), for the others: at the highest dose activity change, negative = inhibition, most hits filed as inhibitors; 390,000 tested, 4.4% active; AID 504339, 2011; further: on the % scale 0 is the no-effect control and ±100 the full control effect; nearly all actives have a fitted effect of over 50% in size
HP1b binding inh = HTS for Inhibitors of HP1-beta Chromodomain Interactions with Methylated Histone Tails. AlphaScreen HP1-beta / biotin-H3K9me3 peptide binding. Potency, µM (series often up to 114 µM), inactives show top-dose activity change, negative = inhibition, usual class: inhibitors. 390,000 tested, 0.56% active. AID 540317, 2011; further: nearly all actives have a fitted effect of over 70% in size
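AlphaScreen: HP1-beta (50 nM) preformed 30 min with biotin-H3(1-18)K9me3 peptide (50 nM) in PBS pH 7.4, 0.01% Tween-20. Compound added for 30 min at RT, then streptavidin donor/nickel chelate acceptor beads (10 ug/mL) for 30 min.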
BAZ2B inh = qHTS Assay for Inhibitors of BAZ2B. Potency, µM (highest dose often 114 µM), for inactives: at the top dose activity change, negative = inhibition, most hits filed as inhibitors. 360,000 tested, 4.4% active. AID 504333, 2011. AlphaScreen BAZ2B-H3K14Ac peptide displacement. Bromodomain adjacent to zinc finger domain protein 2B (Homo sapiens), Q9UIF8; further: on the % scale 0 is the no-effect control and ±100 the full control effect; nearly all actives have a fitted effect of over 60% in size
Target sequence (Q9UIF8 whole entry, looked up, the tested form may be a part): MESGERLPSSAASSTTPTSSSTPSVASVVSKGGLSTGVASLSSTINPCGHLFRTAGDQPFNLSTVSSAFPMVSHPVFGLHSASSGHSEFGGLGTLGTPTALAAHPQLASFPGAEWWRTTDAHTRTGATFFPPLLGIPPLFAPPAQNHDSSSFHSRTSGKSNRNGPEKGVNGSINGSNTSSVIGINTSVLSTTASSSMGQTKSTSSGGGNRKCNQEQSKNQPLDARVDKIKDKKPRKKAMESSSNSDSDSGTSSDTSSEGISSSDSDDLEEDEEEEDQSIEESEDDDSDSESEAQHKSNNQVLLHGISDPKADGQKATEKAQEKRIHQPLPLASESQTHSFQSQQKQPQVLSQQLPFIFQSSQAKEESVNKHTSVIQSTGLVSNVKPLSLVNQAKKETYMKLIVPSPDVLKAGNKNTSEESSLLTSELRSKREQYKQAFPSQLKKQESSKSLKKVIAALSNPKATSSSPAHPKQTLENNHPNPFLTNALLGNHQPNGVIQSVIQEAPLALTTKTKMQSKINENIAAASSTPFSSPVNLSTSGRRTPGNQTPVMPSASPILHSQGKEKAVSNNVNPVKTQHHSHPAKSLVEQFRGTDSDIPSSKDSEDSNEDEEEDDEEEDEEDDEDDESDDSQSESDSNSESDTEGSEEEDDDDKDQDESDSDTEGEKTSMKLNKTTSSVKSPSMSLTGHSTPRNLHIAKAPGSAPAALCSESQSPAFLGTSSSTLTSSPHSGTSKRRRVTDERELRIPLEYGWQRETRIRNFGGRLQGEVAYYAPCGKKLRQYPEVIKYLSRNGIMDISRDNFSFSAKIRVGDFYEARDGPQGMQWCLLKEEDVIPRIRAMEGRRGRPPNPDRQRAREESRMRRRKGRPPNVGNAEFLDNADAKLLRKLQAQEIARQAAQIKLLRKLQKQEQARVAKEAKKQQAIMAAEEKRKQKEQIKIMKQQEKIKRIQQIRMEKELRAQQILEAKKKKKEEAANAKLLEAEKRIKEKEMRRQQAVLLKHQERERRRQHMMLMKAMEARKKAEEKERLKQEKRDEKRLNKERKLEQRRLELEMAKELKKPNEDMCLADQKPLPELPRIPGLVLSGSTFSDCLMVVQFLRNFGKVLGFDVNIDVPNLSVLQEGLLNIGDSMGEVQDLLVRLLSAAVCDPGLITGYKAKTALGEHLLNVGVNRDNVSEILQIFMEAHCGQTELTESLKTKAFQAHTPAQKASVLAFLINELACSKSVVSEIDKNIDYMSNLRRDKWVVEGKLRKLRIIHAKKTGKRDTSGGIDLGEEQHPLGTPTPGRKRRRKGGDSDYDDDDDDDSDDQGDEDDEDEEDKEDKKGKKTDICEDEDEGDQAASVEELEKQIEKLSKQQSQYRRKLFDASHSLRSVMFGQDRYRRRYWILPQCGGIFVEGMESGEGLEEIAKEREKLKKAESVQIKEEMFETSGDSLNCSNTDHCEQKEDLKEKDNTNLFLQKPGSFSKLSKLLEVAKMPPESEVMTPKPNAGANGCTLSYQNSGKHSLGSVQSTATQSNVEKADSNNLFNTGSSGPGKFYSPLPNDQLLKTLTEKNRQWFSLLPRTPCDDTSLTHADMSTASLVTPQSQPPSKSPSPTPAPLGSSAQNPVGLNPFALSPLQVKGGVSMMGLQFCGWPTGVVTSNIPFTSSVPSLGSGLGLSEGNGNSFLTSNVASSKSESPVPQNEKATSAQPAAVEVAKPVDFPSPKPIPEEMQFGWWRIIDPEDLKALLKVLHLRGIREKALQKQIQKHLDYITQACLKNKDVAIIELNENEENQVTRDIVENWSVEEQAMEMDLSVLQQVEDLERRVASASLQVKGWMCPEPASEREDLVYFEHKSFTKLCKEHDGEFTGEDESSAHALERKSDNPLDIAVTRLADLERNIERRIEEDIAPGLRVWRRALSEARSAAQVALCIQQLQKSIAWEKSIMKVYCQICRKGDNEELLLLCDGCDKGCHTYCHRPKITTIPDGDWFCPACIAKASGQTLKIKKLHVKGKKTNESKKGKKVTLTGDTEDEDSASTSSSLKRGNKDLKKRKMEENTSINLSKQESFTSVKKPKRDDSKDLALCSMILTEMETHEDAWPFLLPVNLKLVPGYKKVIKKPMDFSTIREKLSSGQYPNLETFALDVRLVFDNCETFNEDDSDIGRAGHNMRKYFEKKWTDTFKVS
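Multi-concentration screen (max 110 uM) measuring displacement of acetylated histone H3 peptide from BAZ2B by AlphaScreen, using 50 nM protein, 50 nM peptide and 10 ug/mL streptavidin donor plus Ni-chelate acceptor beads.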
VDR inh = Inhibitors of the vitamin D receptor (VDR): qHTS. VDR-SRC2-3 peptide fluorescence polarization, 2 h. Potency, µM, without a hit: max response, negative = inhibition, actives largely listed as inhibitors. 400,000 tested, 0.93% active. AID 504847, 2011; further: on the % scale 0 is the no-effect control and ±100 the full control effect
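Measured by FP: displacement of SRC2-3 coactivator peptide from VDR by library compounds, following a two-hour ambient incubation.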
PLK1 PBD inh = qHTS for Inhibitors of PLK1-PDB (polo-like kinase 1 - polo-box domain): Primary Screen; Serine/threonine-protein kinase PLK1 (Homo sapiens), P53350; Plk1 PBD binding of FITC phosphopeptide, fluorescence polarization; Potency, µM, inactives show max response, negative = inhibition, hits mostly inhibitors; 360,000 tested, 2.8% active; further: series mostly up to about 57 µM; on the % scale 0 is the no-effect control and ±100 the full control effect; nearly all actives have a fitted effect of over 65% in size
L3MBTL1 block = qHTS Assay for the Inhibitors of L3MBTL1 | Lethal(3)malignant brain tumor-like protein 1 (Homo sapiens), Q9Y468 | AlphaScreen L3MBTL1–H3K9me1 peptide binding | Potency, µM (top dose mostly 57.1 µM), for inactives: at the highest dose activity, negative = inhibition, hits mostly inhibitors | 230,000 tested, 0.66% active; further: on the % scale 0 is the no-effect control and ±100 the full control effect; nearly all actives have a fitted effect of over 60% in size
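First, the protein-peptide complex forms for 30 min at room temperature (L3MBTL1 50 nM, biotinylated H3K9me1 peptide 75 nM). Next, compounds are pin-transferred and incubated 30 min. Finally, AlphaScreen beads are added and read after 30 min.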
Starred values were filed as active, the others as inactive; ? = inconclusive; · = no result given; [ ] = remark or other dose. The call rests on the fitted dose curve; in most records, active means well fitted curve in the direction sought with a large enough effect; inconclusive means small, poorly fitted or top-dose-only effect, or another doubt; inactive means no such curve, though single readings can be large; an effect the other way counts as inactive or inconclusive. Potency means the concentration at half of the fitted maximal effect.

SMILES	JMJD2A Tudor	HP1b binding inh	BAZ2B inh	VDR inh	PLK1 PBD inh	L3MBTL1 block
S=C(c1ccc(-c2cccc(Cl)c2)o1)N1CCOCC1	50.1µM*	35.5µM*	44.7µM*	?	18.9µM*	·
COc1ccc(N2C(=O)/C(=C\c3ccco3)N=C2SCC(=O)NC(C)C)cc1Cl	-18.8%	-7.4%	?	3.3%	0.1%	-3.6%
Cc1nc(SCC(=O)NCCc2ccccc2)n[nH]1	-27.5%[11.4 µM]	-5.2%	4.6%	-5.3%	3.77µM*	6.3%
CC(=O)Nc1ccc(S(=O)(=O)N/N=C/c2ccc(C)o2)cc1	-23.7%	1.1%	?	-18.5%	-22.8%	·
CCOC(=O)CC(c1ccc([N+](=O)[O-])cc1)n1c(C)ccc1C (stereo not drawn)	-33.7%	?	44.7µM*	-23.0%	2.6%	-3.8%[11.4 µM]
COc1cccc(/C=c2\sc3nc(-c4cccs4)nn3c2=O)c1OC	-20.8%	-18.8%	-24.0%	-14.1%	-10.0%	6.7%
CCCCCCCCCCCCCCCCCCNc1ccn(C2OC(COP(=O)(O)OCC3OC(n4cc(F)c(=O)[nH]c4=O)CC3O)C(O)C2O)c(=O)n1 (stereo not drawn)	56.2µM*	-15.0%	·	?	26.7µM*	·
CCCCCn1c(SCCN2CCOCC2)nc2c1c(=O)[nH]c(=O)n2C	-19.7%	-19.6%	1.3%	-6.2%	29.9µM*	4.9%
c1nc(N2CCNCC2)c2cc(-c3ccoc3)ccc2n1	·	·	·	-28.8%	·	·
NC1=NC[C@H](c2ccccc2)N1CC1CCCCC1	-22.1%	22.5%	·	1.8%	-15.1%	·
CC(=O)c1ccc(NC(=O)Cc2cccs2)cc1	?	-16.2%	50.1µM*	8.3%	?	-25.7%
COc1ccc(-c2[nH]ncc2CN2CCCC(C(=O)c3cccc(OC)c3)C2)cc1 (stereo not drawn)	-25.9%	16.9%	-3.9%	-2.6%	-3.8%	-8.8%
CC(=O)c1ccc(NC(=O)Nc2sc(NS(=O)(=O)c3ccccc3)nc2C)cc1	-8.1%	26.9%	?	-2.5%	-28.3%	-7.1%
COc1cc(OC)c(Nc2nc3ccccc3nc2-n2nc(C)cc2C)cc1Cl	-5.5%	78.8%	14.0%	9.0%	·	·
CCOC(=O)N1CCN(CCC(=O)c2ccc(Br)cc2)CC1	?	4.0%	0.4%	17.8µM*	0.67µM*	·
O=C(c1ccco1)N1CCn2cccc2C1c1ccccc1 (stereo not drawn)	50.1µM*	70.8µM*	35.5µM*	-21.9%	0.0%	?
O=C(/C=C/c1cccnc1)c1ccccc1O	0.0%	38.4%	-26.2%	?	-21.2%	·
O=c1cc(-c2cccc(F)c2)[nH]c2cc(F)ccc12	·	·	·	7.3%	·	·
COc1ccc(C(=O)NCC(=O)N/N=C/c2cccc(OC(=O)c3ccco3)c2)cc1OC	-0.3%	40.0%	-30.3%	-24.7%	-0.2%	8.4%
C=C1C[C@@]23C[C@]1(O)CC[C@@H]2[C@]12C=C[C@@H](O)[C@](C)(C(=O)O1)[C@H]2[C@H]3C(=O)O	·	·	·	5.1%	·	·
Cc1cc(N)n(-c2ccc(Oc3ccccc3)c(S(=O)(=O)O)c2)n1	-32.2%	23.3%	56.2µM*	0.2%	?	?
O=C(C(Br)=Cc1ccccc1)c1ccccc1	75.0%	97.1%	·	22.4µM*	?	·
CCOC(=O)c1cc(-c2ccccc2)n(-c2cccc(C(=O)Nc3cccc(C)c3)c2)c1C	?	22.5%	-26.9%	11.8%	·	·
CCCCC/C=C/C=C1/C(=O)C=C[C@@H]1C/C=C\CCCC(=O)O	·	·	·	20µM*	·	·
COc1cc(NC(=O)Cn2c(=O)n(CC3CCC(C(=O)NCCc4ccccc4)CC3)c(=O)c3ccccc32)cc(OC)c1 (stereo not drawn)	-3.1%	10.3%	-7.5%	6.7%	·	·
COc1ccccc1C(=O)N/C(=C/c1cccc([N+](=O)[O-])c1)C(=O)Nc1cccc(C(=O)O)c1	12.6µM*	-1.8%	-1.3%	?	29.9µM*	·
CC(NC(=O)c1ccc2c(c1)N(Cc1ccc(Cl)cc1)C(=O)c1ccccc1S2=O)c1ccccc1 (stereo not drawn)	-14.1%	21.5%	-12.6%	-9.3%	·	·

High-throughput results from PubChem.
